Rab9 prom act: qHTS Assay for Rab9 Promoter Activators. Huh7 Rab9 promoter-luciferase reporter, luminescence, 24 h. Potency, µM (titrated, usually from 9.22 µM), for the others: top-dose activation, negative = inhibition, actives largely listed as activators. 2.8% of 320,000 active; also: % of control where 0% means no effect; nearly all actives have a fitted effect of over 60% in size
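Cell-based reporter: Huh7 stable for Rab9 promoter-driven luciferase, plated in reduced-serum medium with 10% FBS at 1500 cells/well, compound-treated 24 h at 37 °C, luminescence read after 10 min reagent.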
NPC1 prom act: qHTS Assay for NPC1 Promoter Activators | Potency, µM (highest dose often 9.22 µM), without a hit: top-dose activation, hits mostly activators | 2.4% of 320,000 active | Huh7 NPC1 promoter luciferase reporter, 24 h; also: % of control where 0% means no effect; nearly all actives have a fitted effect of over 60% in size
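NPC1 promoter–luciferase Huh7 cells; 24 h compound; luminescence.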
Luc counter: Counterscreen for Luciferase (Kinase-Glo TM) Inhibition. 0.28% of 200,000 active. Kinase-Glo luciferase, ATP luminescence, 8 min. Luciferin 4-monooxygenase (Photuris pensylvanica), Q27757. AID 1379, 2008. Potency, µM (top dose mostly 38.3 µM), for the others: at the highest dose activity change, negative = inhibition, hits mostly inhibitors; also: % is scaled to controls: 0 for no effect and ±100 for the full control effect; nearly all actives have a fitted effect of over 60% in size
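Compound is pinned into ATP-containing buffer (10 uM ATP, imidazole pH 7.2, 7 mM MgCl2). Kinase-Glo luciferase reagent is then added. Light output is recorded following an 8-min room-temperature incubation.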
FLuc counter: qHTS profiling assay for firefly luciferase inhibitor/activator using purifed enzyme and Km concentrations of substrates (counterscreen for miR-21 project); purified FLuc, Km substrates, luminescence inhibition; 6.9% of 360,000 active; Potency, µM (top dose mostly 57.5 µM), for inactives: at the top dose activity change, negative = inhibition, hits mostly inhibitors;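 also: plate controls were vehicle for no effect and reference inhibitor for full effect; nearly all actives have a fitted effect of over 55% in size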
Target sequence (P08659 whole entry, looked up): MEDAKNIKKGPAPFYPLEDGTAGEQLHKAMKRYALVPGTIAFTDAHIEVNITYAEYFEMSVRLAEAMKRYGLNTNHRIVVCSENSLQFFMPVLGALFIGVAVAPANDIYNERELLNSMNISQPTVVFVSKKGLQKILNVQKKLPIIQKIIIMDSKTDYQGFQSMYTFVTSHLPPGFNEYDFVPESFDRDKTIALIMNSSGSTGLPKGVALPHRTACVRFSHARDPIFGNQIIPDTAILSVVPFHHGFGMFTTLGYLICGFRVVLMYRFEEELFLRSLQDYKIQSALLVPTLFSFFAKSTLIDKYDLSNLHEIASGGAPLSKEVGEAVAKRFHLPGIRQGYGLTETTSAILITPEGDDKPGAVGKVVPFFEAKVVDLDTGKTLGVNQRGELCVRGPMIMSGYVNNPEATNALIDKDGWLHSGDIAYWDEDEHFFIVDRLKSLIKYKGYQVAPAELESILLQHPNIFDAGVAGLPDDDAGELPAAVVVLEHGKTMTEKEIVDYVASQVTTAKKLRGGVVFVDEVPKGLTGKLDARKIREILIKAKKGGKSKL
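Purified P. pyralis luciferase, 10 nM final, with Km-level 10 uM D-luciferin and 10 uM ATP in 50 mM Tris acetate pH 7.5, 10 mM Mg acetate, 0.01% Tween-20, 0.05% BSA; 6-point qHTS titration about 60 µM downward; luminescence read.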
SMN2 splice up: qHTS Assay for Enhancers of SMN2 Splice Variant Expression; HEK293 SMN2-luciferase splicing reporter, luminescence, 30-36 h; AID 1458, 2008; 2.8% of 210,000 active; Potency, µM (doses to about 46.1 µM), without a hit: at the top dose activity change, positive = activation, actives largely listed as activators; also: % of control where 0% means no effect; nearly all actives have a fitted effect of over 55% in size
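HEK293 cells carry an SMN2 minigene-luciferase reporter in which exon 7 inclusion puts luciferase in frame. Cells were seeded at 2000 cells/well, attached for 10-12 hours, then exposed to compounds for 30-36 hours at 37C before ONE-Glo luminescence.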
ELG1 genotox: qHTS screen for small molecules that induce genotoxicity in human embryonic kidney (HEK293T) cells expressing luciferase-tagged ELG1. Potency, µM (series often up to 46 µM), without a hit: at the top dose activity change, positive = activation, most hits filed as activators. AID 504466, 2011. 1.3% of 330,000 active. HEK293T ELG1-luciferase reporter, luminescence, 16 h; also: % of control where 0% means no effect; nearly all actives have a fitted effect of over 60% in size
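HEK293T cells expressing luciferase-tagged ELG1 were exposed to compound or DMSO vehicle for 16 hr at 37 °C and 5% CO2. Luciferase activity was then measured with ONE-Glo after 30 min at room temperature.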
* = called active by the depositor; ? = inconclusive; / = no result shown; [ ] = dose if it differs, or a comment. Most compounds without a hit are left out; they make up all but 7.3% or so of the library. Calls follow the shape of the dose curve; as a rule, active = well fitted curve in the direction sought with a large enough effect; inconclusive = small, poorly fitted or top-dose-only effect, or another doubt; inactive = no such curve, though single readings can be large; an effect the other way counts as inactive or inconclusive. Potency is read from the fitted curve at half-maximal effect.

SMILES | Rab9 prom act | NPC1 prom act | Luc counter | FLuc counter | SMN2 splice up | ELG1 genotox
CSc1cccc(Nc2nc3c(S(=O)(=O)c4ccccc4)nnn3c3ccc(Cl)cc23)c1 | / | / | / | -3% | 8% | /
CCOC(=O)C1(Cc2ccccc2)CCCN(C(=O)c2cnn(CC)c2)C1 (stereo unspecified) | 4µM* | ? | / | 15µM* | / | ?
O=[N+]([O-])c1cc(-c2nc(-c3ccncc3)no2)ccc1Cl | -2% | 7% | -3% | -16% | -12% | -1%
Cc1nn(-c2ccccc2)c2c1N(CC(=O)N1CCN(c3ccc(F)cc3)CC1)C(=O)CS2 | / | / | / | -2% | / | /
Cc1c(C(=O)Nc2cccc(C(F)(F)F)c2)sc2nc3n(c(=O)c12)CCC3 | / | / | / | 7% | / | /
O=C(Nc1ccc2c(c1)OCCO2)c1ccc2nccnc2c1 | 0.79µM* | 1µM* | ? | 3µM* | ? | ?
COc1cc(/C=C/c2nc3ccc([N+](=O)[O-])cc3s2)ccc1OCC(=O)O | -6% | -2% | / | 2.7µM* | / | -3%
CCOc1ccc(/C=C2\CCc3ccccc3C2=O)cc1 | 1.1µM* | 2.8µM* | / | 0.3µM* | / | ?
Cn1cccc1/C=N/NC(=O)c1cc2ccccc2cc1O | ? | ? | / | 19µM* | / | ?
CC(=O)N(C)c1ccc(NC(=O)Nc2ccccc2C)cc1 | 2.8µM* | ? | -29% | 12µM* | 13µM* | 21µM*
O=c1c2[nH]c3ccc(F)cc3c2ncn1C1CCCCC1 | 4µM* | ? | -2% | -11% | 7% | 14%
CCCCN(CC)C(=O)CSc1nc2c(sc(=S)n2-c2ccc(OCC)cc2)c(=O)[nH]1 | 1% | -2% | -1% | 17µM* | -27% | -6%
COC(=O)c1c(NC(=S)NN2CCOCC2)sc2c1CCCC2 | -3% | -2% | / | 15µM* | / | -4%
Cc1ccc(C2C(C#N)=C(N)Oc3c2sc2ccccc32)o1 (stereo unspecified) | 1% | 0% | -2% | 13µM* | 5% | ?
COc1cccc(C2CC(=O)Nc3cc(OC)c(OC)c(OC)c32)c1OC(C)C (stereo unspecified) | / | / | / | 0% | 18µM* | /
CSc1ccc(-c2nc3cccc(C)n3c2Nc2ccc3c(c2)OCO3)cc1 | / | / | / | -5% | 1% | /
CCc1ccc(NC(=O)CN2C(=O)C(c3ccc(Cl)cc3)=NC23CCCCC3)cc1 | / | / | / | -12% | -29% | /
COc1cc(/C=N/NC(=S)NCCN2CCOCC2)cc(OC)c1OC | -1% | -3% | -1% | 0% | 70% | ?
COc1ccc(NC(=O)Nc2ccccn2)cc1OC | 19% | 24% | / | 19µM* | / | ?
O=C(Nc1nc2c(F)c(F)c(F)cc2s1)c1ccco1 | 2.5µM* | 2.2µM* | / | 6µM* | / | ?
O=S(=O)(c1ccc2[nH]c3c(c2c1)CCCC3)N1CCN(c2cccc(C(F)(F)F)c2)CC1 | / | / | / | 2% | / | /
Cc1cccc(C(=O)Nc2nnc(-c3ccc(C(C)(C)C)cc3)s2)c1 | 10% | 16% | -5% | 11µM* | 1% | 9%
Cn1c(O)c(C(C#N)=C2N=c3ccccc3=N2)c2ccccc21 | 6% | 15% | 0% | 9.5µM* | 5% | 1%
CCCN1C(=O)CN(C2CCCCCC2)C(=O)C1c1ccc(OCC)c(OC)c1 (stereo unspecified) | / | / | / | -3% | / | /
CCCCS(=O)(=O)CC(O)CSc1nc(-c2ccc(C)cc2)cc(-c2ccccc2)c1C#N (stereo unspecified) | / | / | / | -19% | -10% | /
SMILES | Rab9 prom act | NPC1 prom act | Luc counter | FLuc counter | SMN2 splice up | ELG1 genotox
Cc1ccc(-n2cc(-c3ccccc3)c3c(NC4CCCC4)ncnc32)cc1 | / | / | / | -4% | / | /
CCc1ccccc1NC(=O)CN1CCCN(Cc2cc(C)ccc2C)S1(=O)=O | / | / | / | -3% | / | /
Cc1cc(C(=O)Nc2ccc3c(c2)OCCO3)ccc1[N+](=O)[O-] | ? | 0.71µM* | / | 0.76µM* | / | 0.52µM*
Cc1cccc(C)c1NC(=O)c1cccc(COc2cc(Cl)ccc2Cl)c1 | 16% | 15% | 2% | -6% | 13µM* | 16%
CCOC(=O)c1ncc2[nH]c3cccc(OC(C)C)c3c2c1C | / | / | -1%[39.9 µM] | / | / | /
O=C(Nc1ccccn1)c1ccc(C(=O)Nc2ccccn2)cc1 | ? | ? | / | ? | / | 13%
O=C(NNC1=NS(=O)(=O)c2ccccc21)c1ccc(Cl)cc1 | ? | ? | 3% | 3.4µM* | -5% | -6%
CCc1ccc(OCC(=O)Nc2ccc3c(c2)OCCO3)cc1 | 0% | 3% | / | 19µM* | / | 15%
Cc1ccc(S(=O)(=O)N2CCCN(C(=O)c3cc4ccccc4[nH]3)CC2)cc1 | 9% | 6% | / | 19µM* | / | 5%
CN(C)CCCN=c1c2ccccc2n(C)c2[nH]c(=O)n(C)c(=O)c12 | / | / | -5%[7.66 µM] | / | -28%[9.22 µM] | /
O=C(CNC(=O)C1CCCCC1)Nc1ccc(F)c(Cl)c1 | -1% | -8% | 0% | 2% | 18µM* | 0%
O=C(Cn1cc(SCc2ccc(Cl)cc2)c2ccccc21)N1CCOCC1 | 30% | 22% | -7% | 24µM* | ? | 1%
CC(C)c1ccc(OCc2nc(-c3ccccn3)no2)c(Br)c1 | 0.45µM* | 0.4µM* | -5% | 0.95µM* | 6.3µM* | ?
CC1CCN(S(=O)(=O)c2ccc3c(ccc(=O)n3CC(=O)Nc3cccc(F)c3)c2)CC1 | / | / | / | 0% | / | /
